# Unmarked numbers belong to inactive results. The rule behind the calls is not given here.
# Test: placental alkaline phosphatase inhibitors, dose response, counter-screen, biochemical, colorimetric (AID 779)
# Details: PLAP counter-screen, colorimetric OD read-out
row,Structure (SMILES),IC50
1,CN1/C(=C\C=C\C2=[N+](C)c3ccc4ccccc4c3C2(C)C)C(C)(C)c2ccccc21,> 50 µM
2,CC(=O)OC1(c2ccc(C)cc2)CN2CCC1c1ccccc12 (stereo not given),> 50 µM
3,Cc1cc(C=C2C(=O)N(C)C(=S)N(C)C2=O)c(C)n1C1CCCCC1,> 50 µM
4,COc1ccc(C(=O)CN2CCOCC2)cc1F,> 50 µM
5,CCCCOP(=O)(OCCCC)/C(C#N)=C(/C)O,> 50 µM
